Among the data in PubChem BioAssay (EPA / NIEHS) are outcome and AC50 values, retold here.

Where “and” joins values, the source holds several entries; their conditions need not be identical. Equal entries are not always repeated. The source holds several records for some structures; these can differ, active in one and inactive in another. Calls of active or inactive are those of the source. Rule for the calls: active = hit-call score of the fitted dose curve at least 0.9, where 1 is the maximum; inactive = score below 0.9.

In general, AC50 refers to the concentration giving half of the maximal activity seen.

The target of test [1] is Transcription factor E2F1 (Homo sapiens) (UniProt Q01094). Kind of test: ATG_E2F_CIS: Attagene CIS-FACTORIAL HepG2 Assay for human E2F Transcription Factor 1 (AID 2282935). Conditions: HepG2 Attagene cis-reporter, E2F reporter RNA transcripts; actives raise or lower the signal. In short, it runs like this:
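Measures reporter transcript levels via RT-PCR with capillary electrophoresis detection in HepG2 cells harboring cis-regulated reporter units; 24 h post-dose; bidirectional curve fitting with DMSO as baseline.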

The nature of test [2]: ATG_E_Box_CIS: Attagene CIS-FACTORIAL HepG2 Assay for human Enhancer Box (E-box) (AID 2282936). To be noted: HepG2 E-box cis-reporter transcription, actives raise or lower the signal. The method, boiled down:
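First, HepG2 cells receive multiple cis-regulated reporter constructs by transient transfection. Next, chemicals are applied for 24 h. Finally, reporter mRNA is quantified via RT-PCR and capillary electrophoresis, with DMSO as baseline.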

Test [3] is described as follows: ATG_M_61_CIS: Attagene CIS-FACTORIAL HepG2 Assay for M61 Transcription Factor (Internal Marker) (AID 2282937). To be noted: HepG2 Attagene CIS-FACTORIAL M61 internal marker reporter; actives raise or lower the signal. The method, boiled down: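 Using transiently transfected HepG2 liver cells, reporter transcript levels were assessed 24 h post-dosing by RT-PCR and capillary electrophoresis. Changes in either direction were fitted relative to DMSO controls.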

The nature of test [4]: ATG_EGR_CIS: Attagene CIS-FACTORIAL HepG2 Assay for human Early Growth Response 1 (EGR1) (AID 2282938). Conditions: HepG2 Attagene CIS-FACTORIAL EGR reporter mRNA; actives raise or lower the signal. In short, it runs like this:
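Fluorescent capillary-electrophoresis signal of reporter cDNA fragments serves as read-out. HepG2 cells bear transiently transfected cis-promoter reporter units and are exposed 24 h; gain- or loss-of-signal is fitted against DMSO.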

The nature of test [5]: ATG_M_19_CIS: Attagene CIS-FACTORIAL HepG2 Assay for M19 Transcription Factor (Internal Marker) (AID 2282939). Conditions: HepG2 Attagene CIS-FACTORIAL M19 internal marker reporter; actives raise or lower the signal. The method, boiled down: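 Readout: fluorescent reporter-transcript fragments by capillary electrophoresis after RT-PCR. Human HepG2 liver cells carried transfected MRTU constructs reporting endogenous transcription-factor activity; exposure 24 h. Gain or loss of signal fitted relative to DMSO.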

Test [6] can be described thus: ATG_ERE_CIS: Attagene CIS-FACTORIAL HepG2 Assay for Estrogen Response Element (ERE) (AID 2282940). Conditions: HepG2 ERE cis-reporter, Attagene RNA transcript; actives raise or lower the signal. In short, it runs like this: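 Readout: reporter mRNA induction by RT-PCR, FAM-labelled primer extension, HpaI digestion and capillary electrophoresis, 24 h after dosing transfected HepG2 cells. Endogenous transcription factors act on cis-element-regulated reporters. Gain or loss fitted against DMSO.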

Test [7] is described as follows: ATG_Ets_CIS: Attagene CIS-FACTORIAL HepG2 Assay for human Erythroblast Transformation Specific (ETS) (AID 2282941). Conditions: HepG2 ETS cis-reporter transcription, actives raise or lower the signal. In short, it runs like this:
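After transient cis-reporter transfection, HepG2 cells receive test chemical for 24 h. Reporter mRNA levels, measured by RT-PCR and capillary electrophoresis fluorescence, are analysed bidirectionally relative to the DMSO baseline.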

The target in test [8] is Hepatocyte nuclear factor 3-beta (Homo sapiens) (UniProt Q9Y261). Nature of the test: ATG_FoxA2_CIS: Attagene CIS-FACTORIAL HepG2 Assay for human Forkhead box A2 (FOXA2) (AID 2282942). To be noted: HepG2 cis-reporter transcription factor activity, 24 h; actives raise or lower the signal. The method, boiled down:
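Fluorescence signal of reporter cDNA fragments, separated by capillary electrophoresis, reflects endogenous transcription factor activity in transfected HepG2 after 24 h. Both increases and decreases fitted against DMSO.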

The nature of test [9]: ATG_FoxO_CIS: Attagene CIS-FACTORIAL HepG2 Assay for human Forkhead box O (FoxO) (AID 2282943). To be noted: HepG2 Attagene cis-reporter, FoxO element, mRNA; actives raise or lower the signal. The method, boiled down: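 HepG2 cells transiently transfected with cis-element-driven reporter units report endogenous FoxO activity. After 24 h chemical exposure, reporter mRNA quantified by RT-PCR, fluorescent labeling, HpaI digestion and capillary electrophoresis; bidirectional fit versus DMSO.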

The nature of test [10]: ATG_GATA_CIS: Attagene CIS-FACTORIAL HepG2 Assay for human GATA Binding Protein (AID 2282944). Conditions: HepG2 GATA cis-element reporter, Attagene multiplex mRNA; actives raise or lower the signal. In short, it runs like this:
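Read-out: fluorescent reporter mRNA fragments resolved by capillary electrophoresis after RT-PCR. Human liver HepG2 cells carried transiently transfected cis-regulated reporter constructs; chemicals incubated 24 h; gain or loss of signal fitted relative to DMSO.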

Test [11] can be described thus: ATG_GLI_CIS: Attagene CIS-FACTORIAL HepG2 Assay for human Zinc Finger Protein GLI1 (AID 2282945). Conditions: HepG2, Attagene cis-factorial reporter mRNA, GLI element; actives raise or lower the signal. In short, it runs like this:
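Transiently transfected HepG2 cells report endogenous transcription factor activity via cis-element-driven reporter units. After 24 h compound exposure, reporter mRNA was measured by RT-PCR with capillary electrophoresis; bidirectional fitting against DMSO baseline.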

Test [12] has as its target Bile acid receptor (Homo sapiens) (UniProt Q96RI1). Kind of test: ATG_IR1_CIS: Attagene CIS-FACTORIAL HepG2 Assay for human Nuclear Receptor Subfamily 1 Group H Member 4 (NR1H4), IR1 submotif (AID 2282946). To be noted: IR1 reporter transcription, actives raise or lower the signal. In short, it runs like this: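 HepG2 cells transiently transfected with multiple cis-promoter-driven reporter units to measure endogenous transcription factor activity; 24 h exposure. Reporter mRNA read by RT-PCR, FAM labelling, HpaI digestion and capillary electrophoresis. Bidirectional fit versus DMSO.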

Test [13] is described as follows: ATG_ISRE_CIS: Attagene CIS-FACTORIAL HepG2 Assay for human Interferon Regulatory Factor 1 (IRF1) binding to an Interferon-Stimulated Response Element (ISRE) (AID 2282948). To be noted: HepG2 ISRE cis-reporter (Attagene), mRNA transcription readout; actives raise or lower the signal. The method, boiled down: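 Quantitation relies on labelled RT-PCR fragments separated by capillary electrophoresis. Human HepG2 cells bearing cis-promoter reporter constructs were treated 24 h; DMSO served as baseline for bidirectional fitting.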

Test [14] can be described thus: ATG_M_32_CIS: Attagene CIS-FACTORIAL HepG2 Assay for M32 Transcription Factor (Internal Marker) (AID 2282949).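 Note: background control marker of the multiplexed CIS panel rather than a real target.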 To be noted: HepG2 Attagene cis-factorial M32 reporter, mRNA; actives raise or lower the signal. The method, boiled down: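 Internal background marker read-out: RT-PCR/capillary electrophoresis fluorescence of reporter transcripts from transiently transfected HepG2 cells after 24 h chemical exposure. Activity fitted bidirectionally relative to DMSO negative control.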

Test [15] is described as follows: ATG_M_06_CIS: Attagene CIS-FACTORIAL HepG2 Assay for M06 Transcription Factor (Internal Marker) (AID 2282950). To be noted: HepG2 Attagene CIS-FACTORIAL M06 internal marker reporter; actives raise or lower the signal. The method, boiled down: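 Terse: HepG2, transient MRTU transfection (FuGene 6), 24 h dosing; total RNA, oligo(dT) RT, PCR, FAM label, HpaI cut, capillary electrophoresis; bidirectional fit vs DMSO baseline; background-control endpoint.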

In test [16] the target is Hypoxia-inducible factor 1-alpha (Homo sapiens) (UniProt Q16665). Nature of the test: ATG_HIF1a_CIS: Attagene CIS-FACTORIAL HepG2 Assay for human Hypoxia Inducible Factor 1 (HIF1A) (AID 2282951). To be noted: HepG2 Attagene cis-factorial HIF1a reporter transcription; actives raise or lower the signal. In short, it runs like this:
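Endogenous-TF cis reporter readout, human HepG2 cells, 24 h incubation; mRNA detected via RT-PCR and capillary electrophoresis fluorescence; DMSO-normalised bidirectional fitting.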

Test [17] concerns the target Heat shock factor protein 1 (Homo sapiens) (UniProt Q00613). Kind of test: ATG_HSE_CIS: Attagene CIS-FACTORIAL HepG2 Assay for human Heat Shock Transcription Factor 1 (HSE) (AID 2282953). To be noted: HepG2 HSE cis-reporter, Attagene RNA transcription; actives raise or lower the signal. The method, boiled down: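 Read-out: fluorescence of reporter-specific RT-PCR fragments separated by capillary electrophoresis. HepG2 carrying transfected cis-element reporter units; 24 h dosing; activity fitted in both directions relative to DMSO baseline.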

Test [18] in a line: ATG_MRE_CIS: Attagene CIS-FACTORIAL HepG2 Assay for human Metal Responsive Element (MRE) (AID 2282954). To be noted: HepG2 MRE cis-reporter transcription, Attagene multiplex; actives raise or lower the signal. The method, boiled down: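 Fluorescent reporter fragments separated by capillary electrophoresis give mRNA induction for the MRE unit after 24 h treatment of transfected HepG2 cells. Endogenous transcription-factor activity is read; DMSO serves as negative control and baseline.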

Test [19] concerns the target Hepatocyte nuclear factor 6 (Homo sapiens) (UniProt Q9UBC0). Kind of test: ATG_HNF6_CIS: Attagene CIS-FACTORIAL HepG2 Assay for human Hepatocyte Nuclear Factor 6 (HNF6) (AID 2282952). To be noted: HepG2 Attagene cis-factorial HNF6 reporter transcription; actives raise or lower the signal. The method, boiled down:
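Transiently transfected HepG2 cells expressing cis-regulated reporter transcription units were exposed to chemical for 24 h in a 24-well format. Reporter transcript abundance was determined by fluorescence capillary electrophoresis.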

Sequence of Heat shock factor protein 1 (Homo sapiens) (Q00613 whole entry, looked up, the tested form may be a part): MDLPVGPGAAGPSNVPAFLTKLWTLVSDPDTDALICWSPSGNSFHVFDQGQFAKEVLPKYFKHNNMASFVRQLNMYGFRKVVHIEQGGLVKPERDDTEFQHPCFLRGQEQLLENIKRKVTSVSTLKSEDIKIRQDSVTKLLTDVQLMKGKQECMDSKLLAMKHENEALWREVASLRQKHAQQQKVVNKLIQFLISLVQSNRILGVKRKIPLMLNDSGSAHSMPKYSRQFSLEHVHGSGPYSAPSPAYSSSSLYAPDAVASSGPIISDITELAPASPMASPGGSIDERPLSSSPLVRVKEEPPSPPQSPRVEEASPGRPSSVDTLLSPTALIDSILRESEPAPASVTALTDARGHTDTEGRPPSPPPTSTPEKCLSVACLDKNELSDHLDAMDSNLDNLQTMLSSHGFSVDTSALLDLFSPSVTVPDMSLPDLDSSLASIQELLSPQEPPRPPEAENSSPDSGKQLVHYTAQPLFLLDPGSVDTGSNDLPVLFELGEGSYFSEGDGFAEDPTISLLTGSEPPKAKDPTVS
Sequence of Transcription factor E2F1 (Homo sapiens) (Q01094 whole entry, looked up): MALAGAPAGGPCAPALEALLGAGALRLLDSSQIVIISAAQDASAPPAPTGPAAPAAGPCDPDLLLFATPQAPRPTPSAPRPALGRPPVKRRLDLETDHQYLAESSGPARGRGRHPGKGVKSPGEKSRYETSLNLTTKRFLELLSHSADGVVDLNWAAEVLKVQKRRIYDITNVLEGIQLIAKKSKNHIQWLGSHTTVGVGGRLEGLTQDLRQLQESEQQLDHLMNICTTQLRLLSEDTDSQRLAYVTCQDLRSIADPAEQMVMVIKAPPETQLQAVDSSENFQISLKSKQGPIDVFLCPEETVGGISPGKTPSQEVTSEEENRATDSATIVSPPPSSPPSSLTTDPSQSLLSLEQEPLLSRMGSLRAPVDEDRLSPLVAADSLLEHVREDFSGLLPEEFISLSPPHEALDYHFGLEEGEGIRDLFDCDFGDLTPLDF
Sequence of Hepatocyte nuclear factor 3-beta (Homo sapiens) (Q9Y261 whole entry, looked up, the tested form may be a part): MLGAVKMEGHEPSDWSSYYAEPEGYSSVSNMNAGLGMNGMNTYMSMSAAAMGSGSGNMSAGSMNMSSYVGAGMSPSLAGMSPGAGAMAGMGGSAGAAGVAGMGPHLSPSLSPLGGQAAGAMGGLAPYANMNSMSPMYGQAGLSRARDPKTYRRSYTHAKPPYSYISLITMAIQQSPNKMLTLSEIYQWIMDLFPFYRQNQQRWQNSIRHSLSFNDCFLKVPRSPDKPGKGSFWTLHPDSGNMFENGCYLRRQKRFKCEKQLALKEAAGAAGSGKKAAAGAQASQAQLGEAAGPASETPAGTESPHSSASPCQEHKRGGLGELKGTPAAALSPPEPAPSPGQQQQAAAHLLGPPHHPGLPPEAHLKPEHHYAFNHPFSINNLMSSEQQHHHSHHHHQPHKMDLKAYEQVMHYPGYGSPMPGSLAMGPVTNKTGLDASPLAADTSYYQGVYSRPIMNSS
Sequence of Bile acid receptor (Homo sapiens) (Q96RI1 whole entry, looked up): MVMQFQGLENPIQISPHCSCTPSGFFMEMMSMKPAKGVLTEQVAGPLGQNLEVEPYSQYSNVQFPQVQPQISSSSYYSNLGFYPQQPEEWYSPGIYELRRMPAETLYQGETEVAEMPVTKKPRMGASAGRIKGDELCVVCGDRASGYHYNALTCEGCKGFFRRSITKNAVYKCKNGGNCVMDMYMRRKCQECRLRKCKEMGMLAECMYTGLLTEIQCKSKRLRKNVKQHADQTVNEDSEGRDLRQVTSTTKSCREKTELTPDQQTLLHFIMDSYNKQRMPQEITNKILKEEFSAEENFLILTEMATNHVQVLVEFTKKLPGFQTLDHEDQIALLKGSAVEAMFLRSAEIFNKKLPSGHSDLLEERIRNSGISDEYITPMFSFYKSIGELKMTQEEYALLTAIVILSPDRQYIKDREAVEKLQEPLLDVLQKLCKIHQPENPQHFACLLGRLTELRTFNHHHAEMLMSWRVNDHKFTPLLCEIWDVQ
Sequence of Hypoxia-inducible factor 1-alpha (Homo sapiens) (Q16665 whole entry, looked up): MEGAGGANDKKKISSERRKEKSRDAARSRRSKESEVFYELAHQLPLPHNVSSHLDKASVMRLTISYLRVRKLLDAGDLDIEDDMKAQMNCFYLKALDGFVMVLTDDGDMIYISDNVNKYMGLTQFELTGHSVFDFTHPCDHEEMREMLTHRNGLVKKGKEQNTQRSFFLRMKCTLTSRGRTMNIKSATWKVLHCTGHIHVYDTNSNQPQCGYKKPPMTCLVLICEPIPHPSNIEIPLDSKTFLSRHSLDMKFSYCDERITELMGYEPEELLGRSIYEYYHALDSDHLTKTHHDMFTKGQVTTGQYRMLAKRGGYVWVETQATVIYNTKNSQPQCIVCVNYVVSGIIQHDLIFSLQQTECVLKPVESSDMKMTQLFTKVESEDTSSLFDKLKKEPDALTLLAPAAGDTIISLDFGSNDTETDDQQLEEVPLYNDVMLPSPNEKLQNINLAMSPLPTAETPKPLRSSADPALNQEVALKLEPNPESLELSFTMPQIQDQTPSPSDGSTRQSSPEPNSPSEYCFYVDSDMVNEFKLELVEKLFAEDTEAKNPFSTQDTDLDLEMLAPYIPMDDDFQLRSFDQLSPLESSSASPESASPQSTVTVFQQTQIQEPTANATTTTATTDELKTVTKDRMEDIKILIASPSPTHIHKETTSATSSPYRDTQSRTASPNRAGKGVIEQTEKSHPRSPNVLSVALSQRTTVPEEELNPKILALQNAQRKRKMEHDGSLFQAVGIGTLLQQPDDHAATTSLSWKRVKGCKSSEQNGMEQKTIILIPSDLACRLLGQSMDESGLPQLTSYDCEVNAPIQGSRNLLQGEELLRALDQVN
Sequence of Hepatocyte nuclear factor 6 (Homo sapiens) (Q9UBC0 whole entry, looked up): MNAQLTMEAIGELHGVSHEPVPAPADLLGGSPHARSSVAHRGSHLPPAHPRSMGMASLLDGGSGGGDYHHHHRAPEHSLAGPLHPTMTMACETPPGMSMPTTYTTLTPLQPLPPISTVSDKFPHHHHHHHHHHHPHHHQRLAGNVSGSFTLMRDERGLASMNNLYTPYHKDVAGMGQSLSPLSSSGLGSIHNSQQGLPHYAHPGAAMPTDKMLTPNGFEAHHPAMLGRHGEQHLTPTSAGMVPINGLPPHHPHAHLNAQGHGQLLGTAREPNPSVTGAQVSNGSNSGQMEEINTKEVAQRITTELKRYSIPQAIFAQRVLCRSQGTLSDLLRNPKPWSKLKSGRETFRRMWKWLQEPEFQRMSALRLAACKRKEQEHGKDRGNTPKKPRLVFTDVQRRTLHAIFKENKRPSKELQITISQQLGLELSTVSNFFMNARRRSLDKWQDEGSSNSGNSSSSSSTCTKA

Turning to `c1ccc2c(c1)ccc1ccccc12`, the result in test [1], in test [2], in test [3], in test [4], in [5] and in test [6] was inactive. For the same molecule, the molecule was classed as inactive in [7], in [8], in test [9], in test [10], in test [11] and in test [12]. The molecule was called inactive in test [13], in test [14], in test [15], in test [17] and in [18]. In addition, the AC50 in [16] was 26.9 µM (active).

Consider `Oc1cc2ccccc2c2ccccc12`, for which the outcome in test [1], in test [2], in test [3], in [4], in [5] and in test [6] was inactive. Moreover, the call in [7], in [8], in test [9], in test [10], in [11] and in [12] was inactive. Moreover, the result in test [13], in [14], in test [15], in [16], in test [19] and in test [17] was inactive. Further, the call in [18] was inactive.

In the case of `O=c1c(-c2ccc(O)cc2)coc2cc(O)ccc12`, the molecule was called inactive in test [1], in test [2], in test [3], in [4], in [5] and in test [7]. The molecule was classed as inactive in test [8], in test [9], in test [10], in [11], in test [12] and in test [13]. Also, the call in [14], in test [15], in test [17] and in test [18] was inactive. In addition, the AC50 is 410 nM (active) [middle of 4 runs] in test [6]; 52.6 µM (active) and 100 µM (active) in [12].

For `CN1CCC[C@H]1c1cccnc1`, the molecule was called inactive in test [1], in [2], in [3], in [4], in test [5] and in [6]. Besides, the result in [7], in test [8], in test [9], in test [10], in test [11] and in test [13] was inactive. The molecule was classed as inactive in test [14], in test [15] and in test [18]. Also, the concentration at half-maximal activity (AC50) in [6] was 49.4 µM (active).
